Consider 10 compounds from PubChem BioAssay (NCATS).

Results filed as inconclusive are left out. The source made the active and inactive calls. Calls come from the whole dose curve; as a rule, active = well fitted cell-killing curve with a large enough effect; inconclusive = small, poorly fitted or top-dose-only effect; inactive = flat fitted curve, though single readings scatter.

The assay can be described thus: Cell Viability - LYMP2-025 (AID 976). As to conditions: LYMP2-025 lymphoblastoid cell viability; series mostly up to 92.2 µM. In a few lines:
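Human lymphoblastoid LYMP2-025 cells (2500/well) were pre-incubated 5 hr at 37 C, then treated with compounds for 24 hr at 37 C in complete medium. Viability was read as intracellular ATP by CellTiter-Glo luminescence; AC50 from Hill fits.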
Take `NC(=Nc1ccccc1)Nc1ccccc1`: the compound was classed as inactive.
For the compound `COC(=O)[C@H]1[C@H]2C[C@@H]3c4[nH]c5cc(OC)ccc5c4CCN3C[C@H]2C[C@@H](OC(=O)c2cc(OC)c(OC)c(OC)c2)[C@@H]1OC`, the compound was called inactive.
For `CN=C(NC#N)NCCSCc1nc[nH]c1C`, the outcome was inactive.
For the compound `NC(=O)N1c2ccccc2C=Cc2ccccc21`, the compound was classed as inactive.
On to `COc1cc(Cc2cnc(N)nc2N)cc(OC)c1OC`, for which the outcome was inactive.
`O=c1[nH]c(=O)n([C@H]2C[C@H](O)[C@@H](CO)O2)cc1Br`: the outcome was inactive.
Take `CCCCNC(=O)NS(=O)(=O)c1ccc(C)cc1`: the call was inactive.
As for `CCCCOCCOCCOCc1cc2c(cc1CCC)OCO2`, the compound was called inactive.
`Nc1nc(N)c2nc(-c3ccccc3)c(N)nc2n1`: the call was inactive.
Consider `COc1ccc(CN(CCN(C)C)c2ccccn2)cc1`, for which the result was inactive.
